Assay results: PubChem BioAssay (NCATS)
Records with an inconclusive call do not appear. Active and inactive are the calls of the source. Unless noted, calls come from the whole dose curve; as a rule, active = well fitted curve in the direction sought with a large enough effect; inconclusive = small, poorly fitted or top-dose-only effect, or another doubt; inactive = no such curve, though single readings can be large; an effect the other way counts as inactive or inconclusive.

Legend:
[1] = biological target: Estrogen receptor (Homo sapiens) (UniProt P03372); experiment: qHTS assay for small molecule agonists of estrogen receptor alpha signaling (AID 588514; calls by dose curve;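 note: 0% = vehicle only and 100% = reference agonist; nearly all actives have a fitted effect of over 70% in size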)
Procedure, shortened: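 ER-alpha-UAS-bla GripTite HEK 293 cells in medium with 2% charcoal/dextran-treated FBS were treated with compound titrations at 37 C for 18 hrs; beta-lactamase reporter read by CCF4 fluorescence after 2 hrs at RT.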

[2] = biological target: Peroxisome proliferator-activated receptor gamma (Homo sapiens) (UniProt P37231); experiment: qHTS assay for small molecule agonists of peroxisome proliferator-activated receptor gamma signaling (AID 588536; active = well fitted curve in the direction sought with a large enough effect in the signal ratio, with a control signal flat, not every such curve was filed as active; the % refers to the signal ratio;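 note: 0% = DMSO basal wells and 100% = rosiglitazone at 2 µM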)
Procedure, shortened: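 PPAR-gamma-UAS-bla HEK293 cells in medium with 1% charcoal/dextran-treated FBS were exposed to compounds for 16 h at 37 C. Beta-lactamase activity was read with CCF4 substrate (405 nm excitation, 460/530 nm emission).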

[3] = biological target: Vitamin D3 receptor (Homo sapiens) (UniProt P11473); experiment: qHTS assay for small molecule agonists of vitamin D receptor signaling (AID 588543; calls by dose curve;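 note: 0% = DMSO basal and 100% = reference agonist control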)
Procedure, shortened: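 Agonist-mode beta-lactamase reporter: HEK293T VDR-UAS-bla cells in charcoal-stripped 2% FBS, compound series 16 h 37 C, CCF4 2 h RT. EC50 from Hill fit, scaled against DMSO and 50 nM calcitriol control.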

[4] = qHTS assay for small molecule agonists of retinoid X receptor alpha signaling (AID 588544; calls by dose curve;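 for activation: 0% = DMSO basal wells and 100% = reference agonist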); details: HEK293T RXRa-UAS-bla, beta-lactamase reporter, 18 h; 530 nm emission
[5] = biological target: Retinoic acid receptor RXR-alpha (Homo sapiens) (UniProt P19793); experiment: as above
[6] = biological target: Thyroid hormone receptor beta (Homo sapiens) (UniProt P10828); experiment: qHTS assay for small molecule agonists of thyroid hormone receptor beta signaling (AID 588545; calls by dose curve;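 note: 0% = DMSO only and 100% = 10 nM T3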)
Procedure, shortened: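 Beta-lactamase reporter activity under TR response element control is measured in HEK 293 cells after 18 hrs compound exposure. Signal is ratiometric CCF4 fluorescence, 460/530 nm.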

[7] = qHTS assay for small molecule antagonists of retinoid X receptor alpha signaling (AID 588546; active = well fitted inhibition curve with a large enough effect in the signal ratio, with a control signal flat, not every such curve was filed as active; the % refers to the signal ratio;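 note: cells stimulated with 9-cis-retinoic acid as agonist; % is set by controls: 0 for no effect and ±100 for the full control effect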); details: HEK293T RXRa-UAS-bla, beta-lactamase ratio, antagonist mode; measured here: W530 green channel, cytotoxicity proxy
Procedure, shortened: (§1)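 Beta-lactamase reporter inhibition, read as CCF4 fluorescence ratio (ex 405, em 460/530 nm) after 2 h at RT. HEK293T UAS-bla cells, 2500/well, were stimulated with 9-cis-RA at 500 or 100 nM final alongside test compound for 18 h at 37 C.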

[8] = biological target: Retinoic acid receptor RXR-alpha (Homo sapiens) (UniProt P19793); experiment: as above; details: HEK293T RXRa-UAS-bla, beta-lactamase ratio, antagonist mode
Procedure, shortened: as §1

[9] = biological target: Thyroid hormone receptor beta (Homo sapiens) (UniProt P10828); experiment: qHTS assay for small molecule antagonists of thyroid hormone receptor beta signaling (AID 588547; active = well fitted inhibition curve with a large enough effect in the signal ratio, with a control signal flat, not every such curve was filed as active; the % refers to the signal ratio;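 note: cells stimulated with 0.4 nM T3 agonist during compound exposure; series mostly up to about 77 µM; % is set by controls: 0 for no effect and ±100 for the full control effect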); details: TR-UAS-bla HEK293, beta-lactamase ratio, antagonist mode, 18 h
Procedure, shortened: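 Inhibition of T3-driven (0.4nM final) beta-lactamase reporter activity was measured over 0.59 nM to 92 uM compound after 18 h at 37 C. The cells were GripTite HEK293 TR-UAS-bla in charcoal/dextran-stripped serum, with CCF4 ratio read-out and IC50 from Hill fits.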

[10] = qHTS assay for small molecule activators of the p53 signaling pathway (AID 651743; active = well fitted activation curve with a large enough effect in the signal ratio, not every such curve was filed as active; the % refers to the signal ratio; note: series mostly up to about 92 µM; % of control where 0% means no effect); details: HCT-116 p53RE-bla, beta-lactamase FRET ratio, 16 h; activation: stronger effect = higher value
Procedure, shortened: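 Screen for p53 pathway agonists uses stably transfected p53RE-bla HCT-116 cells, 4,000 per well, treated 16 h at 37 C with compounds in DMSO.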

[11] = qHTS assay for environmental chemicals that activate the Aryl hydrocarbon Receptor (AhR) signaling pathway (AID 651777); details: 1A2-DRE human hepatoma cells, luciferase, 24 h; activation: stronger effect = higher value; note: % of control where 0% means no effect; nearly all actives have a fitted effect of over 15% in size
Procedure, shortened: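 1A2-DRE human hepatoma reporter line; 1,200 cells/well; cmpd or DMSO 24 h, 37 C/5% CO2; One-Glo 30 min RT; luciferase lum.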

[12] = biological target: Peroxisome proliferator-activated receptor alpha (Homo sapiens) (UniProt Q07869); experiment: qHTS assay for small molecule agonists of the peroxisome proliferator-activated receptor alpha (PPARalpha) signaling pathway (AID 651778); details: PathHunter PPARalpha complementation, chemiluminescence, 6 h; max response: stronger effect = higher value; note: % of control where 0% means no effect
Procedure, shortened: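 Chemiluminescence from complemented enzyme reported PPARalpha activation in cells after 6 hr of compound treatment at 37 C. The detection reagent was incubated for 60 min at room temperature, and compounds were scored as agonists.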

[13] = qHTS assay for small molecule agonists of the antioxidant response element (ARE) signaling pathway measured by Nrf2-dependant transcriptional activity (AID 720636; active = well fitted curve in the direction sought with a large enough effect in the repeat runs; an effect the other way counts as inactive or inconclusive;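 note: HepG2 cells with an ARE-driven luciferase reporter; % of control where 0% means no effect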)
Procedure, shortened: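 Cells: ARE-luc HepG2 with Nrf2-responsive luciferase. Medium contained 1% dialyzed FBS. Compound exposure lasted 16 hr at 37 C and 5% CO2, followed by ONE-Glo luciferase detection.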

[14] = qHTS assay for small molecule agonists of the antioxidant response element (ARE) signaling pathway measured by Nrf2-dependant transcriptional activity - cell viability counter screen (AID 720653; active = well fitted curve in the direction sought with a large enough effect in the repeat runs; an effect the other way counts as inactive or inconclusive; note: % is set by controls: 0 for no effect and ±100 for the full control effect); details: ARE-bla HepG2 viability, CellTiter-Glo ATP luminescence, 16 h; max response: stronger effect = lower value
Procedure, shortened: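 Cytotoxicity counter screen: intracellular ATP quantified by CellTiter-Glo luminescence in the same ARE-bla HepG2 plates, after 16 h compound exposure and a 2 h beta-lactamase substrate step.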

[15] = qHTS assay for cell viability of HEK293 cells (AID 743288); details: ATP luminescence (CellTiter-Glo), 18 h; max response: stronger effect = lower value; note: % is set by controls: 0 for no effect and ±100 for the full control effect; nearly all actives have a fitted effect of over 50% in size
Procedure, shortened: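 Total intracellular ATP, measured with a luciferase-coupled reagent, indicates the number of viable HEK293 cells. Exposure to test chemicals lasts 18 h at 37 C in 1,536-well format at 2,000 cells/well.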

[16] = qHTS assay for cell viability of the p53RE-bla HCT-116 cell line (AID 743292); note: % is set by controls: 0 for no effect and ±100 for the full control effect; nearly all actives have a fitted effect of over 55% in size
Procedure, shortened: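 HCT-116 p53RE-bla cells seeded 4,000/well; 5 h at 37 C; compound (DMSO) added; 16 h at 37 C; CellTiter-Glo added, 30 min RT; luminescence read.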

[17] = biological target: Nuclear receptor subfamily 1 group I member 2 (Rattus norvegicus) (UniProt Q9R1A7); experiment: qHTS assay for small molecule activators of the rat pregnane X receptor (rPXR) signaling pathway (AID 651751; call rule not given here; note: 0% is about no effect); details: rPXR reporter cells, luciferase (One-Glo), 24 h
[18] = qHTS assay for small molecule activators of the human pregnane X receptor (PXR) signaling pathway (AID 720659; call rule not given here; note: 0% is about no effect)
[19] = biological target: Peroxisome proliferator-activated receptor gamma (Homo sapiens) (UniProt P37231); experiment: qHTS assay for small molecule antagonists of peroxisome proliferator-activated receptor gamma signaling (AID 588537; active = well fitted inhibition curve with a large enough effect in the signal ratio, with a control signal flat, not every such curve was filed as active; the % refers to the signal ratio;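 note: reporter cells co-stimulated with 50 nM rosiglitazone agonist during compound treatment; % of control where 0% means no effect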)
Procedure, shortened: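 Inhibitors of agonist-stimulated UAS-bla reporter activity were sought in HEK293 cells; rosiglitazone (50 nM) defined full signal and DMSO baseline. Curves fitted to Hill model gave IC50 and efficacy.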

[20] = qHTS assay for small molecule antagonists of peroxisome proliferator-activated receptor delta signaling (AID 588535); details: HEK293T PPARd-UAS-bla, beta-lactamase FRET ratio, 18 h; 460 nm channel;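 note: cells co-treated with a PPAR-delta agonist as stimulator during compound exposure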
Procedure, shortened: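 Cell-based beta-lactamase assay in antagonist mode: 4000 HEK293T PPAR-delta-UAS-bla cells per well, 5 hr preincubation then 18 hr compound incubation at 37 C. IC50 obtained by Hill equation fitting.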

Sequence of Peroxisome proliferator-activated receptor gamma (Homo sapiens) (P37231 whole entry, looked up): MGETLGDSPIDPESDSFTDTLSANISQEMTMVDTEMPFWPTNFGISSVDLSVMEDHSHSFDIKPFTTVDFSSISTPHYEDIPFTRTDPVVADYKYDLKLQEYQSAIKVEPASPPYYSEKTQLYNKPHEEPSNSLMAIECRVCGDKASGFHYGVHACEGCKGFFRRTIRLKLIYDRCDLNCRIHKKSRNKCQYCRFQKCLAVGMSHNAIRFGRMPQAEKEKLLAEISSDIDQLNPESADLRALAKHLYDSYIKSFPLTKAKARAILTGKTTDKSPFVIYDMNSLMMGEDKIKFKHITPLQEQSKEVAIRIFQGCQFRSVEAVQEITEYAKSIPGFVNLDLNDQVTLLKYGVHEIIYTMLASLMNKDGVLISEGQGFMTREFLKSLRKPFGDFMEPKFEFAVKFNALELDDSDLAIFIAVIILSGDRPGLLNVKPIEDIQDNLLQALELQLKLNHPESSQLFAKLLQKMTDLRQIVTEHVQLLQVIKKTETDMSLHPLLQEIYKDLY
Sequence of Estrogen receptor (Homo sapiens) (P03372 whole entry, looked up): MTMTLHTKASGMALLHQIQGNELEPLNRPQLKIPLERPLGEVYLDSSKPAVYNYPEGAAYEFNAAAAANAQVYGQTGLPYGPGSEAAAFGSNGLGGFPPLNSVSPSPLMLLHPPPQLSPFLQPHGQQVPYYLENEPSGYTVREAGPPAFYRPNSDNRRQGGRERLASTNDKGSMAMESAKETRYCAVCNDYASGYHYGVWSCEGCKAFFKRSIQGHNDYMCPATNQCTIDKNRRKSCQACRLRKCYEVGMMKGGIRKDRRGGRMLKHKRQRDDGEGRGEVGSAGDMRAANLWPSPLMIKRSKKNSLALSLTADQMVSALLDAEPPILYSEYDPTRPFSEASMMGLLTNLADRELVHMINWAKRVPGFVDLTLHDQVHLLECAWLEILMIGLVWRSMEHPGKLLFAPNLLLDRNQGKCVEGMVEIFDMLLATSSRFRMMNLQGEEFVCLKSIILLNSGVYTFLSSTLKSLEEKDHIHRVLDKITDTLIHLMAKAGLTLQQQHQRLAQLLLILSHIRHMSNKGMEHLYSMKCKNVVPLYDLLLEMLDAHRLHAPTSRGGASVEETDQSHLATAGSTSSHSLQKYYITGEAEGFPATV
Sequence of Vitamin D3 receptor (Homo sapiens) (P11473 whole entry, looked up): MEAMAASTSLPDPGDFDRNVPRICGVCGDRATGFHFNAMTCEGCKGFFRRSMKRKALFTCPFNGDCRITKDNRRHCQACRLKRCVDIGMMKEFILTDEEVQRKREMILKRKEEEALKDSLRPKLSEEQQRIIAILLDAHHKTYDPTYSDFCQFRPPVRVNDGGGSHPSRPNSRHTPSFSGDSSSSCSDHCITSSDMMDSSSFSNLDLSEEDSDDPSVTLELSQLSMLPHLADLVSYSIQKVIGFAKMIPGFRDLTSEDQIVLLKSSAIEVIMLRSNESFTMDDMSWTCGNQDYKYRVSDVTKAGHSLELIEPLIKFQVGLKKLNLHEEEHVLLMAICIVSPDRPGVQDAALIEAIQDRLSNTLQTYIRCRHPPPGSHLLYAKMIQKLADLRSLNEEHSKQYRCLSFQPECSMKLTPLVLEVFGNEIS
Sequence of Peroxisome proliferator-activated receptor alpha (Homo sapiens) (Q07869 whole entry, looked up): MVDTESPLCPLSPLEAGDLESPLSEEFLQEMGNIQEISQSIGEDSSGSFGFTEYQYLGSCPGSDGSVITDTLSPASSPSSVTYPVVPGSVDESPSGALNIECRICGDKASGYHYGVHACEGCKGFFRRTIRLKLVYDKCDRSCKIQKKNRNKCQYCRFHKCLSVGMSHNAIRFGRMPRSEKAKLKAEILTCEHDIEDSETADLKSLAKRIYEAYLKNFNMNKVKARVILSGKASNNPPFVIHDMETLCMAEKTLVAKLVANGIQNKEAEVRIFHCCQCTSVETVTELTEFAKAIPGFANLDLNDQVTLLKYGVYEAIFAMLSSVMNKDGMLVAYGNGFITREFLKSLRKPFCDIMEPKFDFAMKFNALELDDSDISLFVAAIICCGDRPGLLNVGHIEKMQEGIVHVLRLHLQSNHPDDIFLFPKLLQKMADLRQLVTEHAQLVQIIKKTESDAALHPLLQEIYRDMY
Sequence of Thyroid hormone receptor beta (Homo sapiens) (P10828 whole entry, looked up): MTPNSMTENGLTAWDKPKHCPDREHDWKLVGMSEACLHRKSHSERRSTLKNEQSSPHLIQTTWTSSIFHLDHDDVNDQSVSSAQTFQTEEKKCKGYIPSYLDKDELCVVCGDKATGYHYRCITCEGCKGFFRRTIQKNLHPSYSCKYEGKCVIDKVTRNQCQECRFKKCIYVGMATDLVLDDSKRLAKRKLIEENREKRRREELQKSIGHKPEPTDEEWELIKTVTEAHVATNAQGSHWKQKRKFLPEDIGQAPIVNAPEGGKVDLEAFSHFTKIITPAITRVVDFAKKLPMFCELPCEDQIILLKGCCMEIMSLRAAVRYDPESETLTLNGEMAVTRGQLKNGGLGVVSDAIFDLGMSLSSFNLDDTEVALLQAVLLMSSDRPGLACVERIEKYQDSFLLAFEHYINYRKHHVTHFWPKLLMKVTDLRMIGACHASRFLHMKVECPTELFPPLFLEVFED
Sequence of Nuclear receptor subfamily 1 group I member 2 (Rattus norvegicus) (Q9R1A7 whole entry, looked up): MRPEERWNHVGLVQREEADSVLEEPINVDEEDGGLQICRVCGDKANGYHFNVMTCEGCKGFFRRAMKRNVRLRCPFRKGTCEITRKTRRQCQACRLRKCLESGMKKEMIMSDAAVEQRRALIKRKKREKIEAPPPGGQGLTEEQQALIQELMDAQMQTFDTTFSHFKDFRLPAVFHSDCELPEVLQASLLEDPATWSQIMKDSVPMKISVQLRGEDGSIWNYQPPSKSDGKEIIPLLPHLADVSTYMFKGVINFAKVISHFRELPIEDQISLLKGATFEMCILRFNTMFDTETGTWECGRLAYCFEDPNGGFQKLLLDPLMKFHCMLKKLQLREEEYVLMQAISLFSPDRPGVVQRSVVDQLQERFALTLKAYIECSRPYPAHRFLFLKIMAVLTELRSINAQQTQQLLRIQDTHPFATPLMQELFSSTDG
Sequence of Retinoic acid receptor RXR-alpha (Homo sapiens) (P19793 whole entry, looked up): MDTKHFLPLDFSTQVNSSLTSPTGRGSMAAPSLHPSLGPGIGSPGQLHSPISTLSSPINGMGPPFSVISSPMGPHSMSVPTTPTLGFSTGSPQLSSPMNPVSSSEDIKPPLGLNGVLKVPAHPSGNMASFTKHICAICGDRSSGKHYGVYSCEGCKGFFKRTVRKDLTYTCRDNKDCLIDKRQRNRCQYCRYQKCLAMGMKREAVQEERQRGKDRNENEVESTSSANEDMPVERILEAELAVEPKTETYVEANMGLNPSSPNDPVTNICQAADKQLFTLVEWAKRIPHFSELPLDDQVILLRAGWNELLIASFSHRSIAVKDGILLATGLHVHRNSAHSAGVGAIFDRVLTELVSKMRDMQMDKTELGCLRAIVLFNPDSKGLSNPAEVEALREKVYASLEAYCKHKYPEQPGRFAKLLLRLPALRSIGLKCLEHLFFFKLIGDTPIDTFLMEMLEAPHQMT

Row | SMILES | Potency [1] | outcome [2] | outcome [3] | max response [4] [%] | Potency [5] | Potency [6] | max response [7] [%] | max response [8] | activity change % (negative = inhibition) [9] | activation [10] | activation [11] | max response [12] | Potency [13] | max response [14] | max response [15] | Potency [16] | max response [17] | outcome [18] | Potency [19] | max response [20] [%]
1 | CCCCCCCCCCCCCCO | inactive | inactive | inactive | -4.48 | inactive | inactive | -1.57 | 6.98% (inactive) | 8.79% (inactive) | -1.8% (inactive) | 0.688% (inactive) | 6.84% (inactive) | inactive | 4.22% (inactive) | -0.0211% (inactive) | inactive | 0.238% (inactive) | inactive | – | –
2 | CCOC(=O)c1ccccc1C | – | inactive | – | -8.14 | inactive | inactive | -9.25 | 1.73% (inactive) | -2.99% (inactive) | 2.88% (inactive) | -0.718% (inactive) | -0.0686% (inactive) | inactive | 0.0878% (inactive) | 0.0695% (inactive) | inactive | 1% (inactive) | inactive | inactive | –
3 | CCC(C)(C)C1CCC(O)CC1 (configuration not stated) | inactive | inactive | inactive | -12.5 | inactive | inactive | 9.01 | -29.4% (inactive) | -5.82% (inactive) | 1.97% (inactive) | -0.126% (inactive) | -0.406% (inactive) | inactive | -8.65% (inactive) | -3.71% (inactive) | inactive | -1.01% (inactive) | inactive | inactive | -12.1
4 | c1ccc(OCCOc2ccccc2)cc1 | inactive | inactive | inactive | – | – | inactive | -12.8 | -10.1% (inactive) | 5.59% (inactive) | – | 8.39% (inactive) | – | – | -8.94% (inactive) | -4.78% (inactive) | inactive | – | – | inactive | 9.85
5 | CN(C)C(=O)Nc1ccccc1 | inactive | inactive | inactive | -10.1 | inactive | inactive | -0.672 | -1.05% (inactive) | -24.6% (inactive) | – | 2.58% (inactive) | -2.12% (inactive) | inactive | 1.07% (inactive) | 1.22% (inactive) | inactive | 1.09% (inactive) | inactive | inactive | 13.2
6 | CCC(=O)C1C(=O)CC(C(=O)O)CC1=O (configuration not stated) | – | inactive | inactive | -10.4 | inactive | inactive | – | – | – | 2.03% (inactive) | -0.512% (inactive) | – | inactive | 14.2% (inactive) | 6.24% (inactive) | – | -8.49% (inactive) | inactive | inactive | –
7 | CSC(=O)c1cccc2nnsc12 | – | inactive | inactive | -10.1 | inactive | inactive | -10.7 | 12.7% (inactive) | – | 1.69% (inactive) | 0.806% (inactive) | -3.32% (inactive) | inactive | 15.6% (inactive) | 3.92% (inactive) | – | – | inactive | inactive | 21.6
8 | Cn1sccc1=O | – | inactive | inactive | – | – | – | -13.8 | 7.99% (inactive) | -11.2% (inactive) | – | -0.202% (inactive) | -2.31% (inactive) | inactive | -9.28% (inactive) | -4.03% (inactive) | inactive | – | – | – | -3.21
9 | CCCCCCCC(=O)OC | inactive | inactive | inactive | 14.7 | inactive | inactive | -15 | -8.88% (inactive) | 13.2% (inactive) | 3.63% (inactive) | -2.72% (inactive) | -3.16% (inactive) | inactive | 0.0694% (inactive) | -6.4% (inactive) | inactive | 2.14% (inactive) | inactive | inactive | 18.8
10 | Fc1ccc(Br)cc1 | inactive | – | inactive | 4.76 | inactive | inactive | -8.4 | 4.33% (inactive) | – | -1.54% (inactive) | 2.85% (inactive) | -2.75% (inactive) | inactive | -9.66% (inactive) | -0.046% (inactive) | inactive | -1.72% (inactive) | inactive | inactive | –
11 | CC(C)(C)c1ccc(O)c(C(C)(C)C)c1 | – | inactive | inactive | -10.9 | inactive | inactive | -6.68 | -3.49% (inactive) | 5.44% (inactive) | 1.63% (inactive) | 0.859% (inactive) | 8.37% (inactive) | inactive | -2.61% (inactive) | -8.41% (inactive) | inactive | 6.32% (inactive) | – | inactive | –
12 | CCCCCCCCCCCCO | – | inactive | inactive | -12.2 | inactive | inactive | -2.04 | 8.28% (inactive) | -1.52% (inactive) | -3.58% (inactive) | 2.81% (inactive) | -0.593% (inactive) | inactive | -4.36% (inactive) | -11.9% (inactive) | inactive | 1.35% (inactive) | inactive | inactive | 3.59
13 | C[Si]1(C)N[Si](C)(C)N[Si](C)(C)N1 | inactive | inactive | – | -6.42 | inactive | inactive | -13.1 | – | 17.9% (inactive) | -5.2% (inactive) | – | -0.733% (inactive) | inactive | -8.08% (inactive) | -3.76% (inactive) | inactive | 1.59% (inactive) | inactive | inactive | –
